Experimental findings from ChEMBL document CHEMBL4513216, “Probing the Open Global Health Chemical Diversity Library for Multistage-Active Starting Points for Next-Generation Antimalarials” (ACS Infect Dis, 2020) are described below.

Screen size: about 69,000 compounds; about 8,600 (12%) showed an effect of 50% or more. The full list was thinned out, with strong results kept by preference.

The subject of the assay is Plasmodium berghei. In words: Screen against P. berghei liver stage (PbLuc), transformed with Luciferase, at 10uM. Conditions: tested at 10 uM. It counts as functional, HepG2.
For `O=C(O)CN1CCCC2(CCN2Cc2cccc(F)c2)C1` (centres undefined), the INHIBITION is 44.8%.
The result for `c1ccc(-c2cnc(CN3CCCC3Cn3cccn3)o2)cc1` (centres undefined) reads 40.9%; that for `CC(C)C(N)C1=NC(=C2N=CN=N2)NO1` (centres undefined), 8.11%; that for `O=C(O)CSc1nnc(-c2cn[nH]c2)n1-c1ccccc1C(F)(F)F`, 90.8%.
The value for `Cn1ccc(N2CCCC(NC(=O)c3ccc(Cl)o3)C2=O)n1` (centres undefined) was -34.8%; that for `Cc1cccc(-c2noc(CN3CC(n4cccn4)C3)n2)c1` was 14.1%; that for `N#Cc1cccnc1N1CCC(OCc2ccccc2)CC1` was 18.9%.
The result for `CCn1cc(CN2CCCC(c3[nH]ncc3-c3ccc(F)cc3)C2)cn1` (centres undefined) reads 9.52%; that for `N#Cc1ccc(N2CCCC3(CCN(c4cncnc4)C3=O)C2)nc1` (centres undefined), 65.7%; that for `CCc1ccc(NC(=O)N2C[C@@H]3C[C@H](C(=O)NC4CCC4)[C@H](C2)O3)cc1`, -50%.
On to `O=C(CNCCn1cccn1)NCC1(c2ccccc2)CCOCC1`, for which the INHIBITION is on record as 25.4%.
On to `Cc1ccc(C(NCC(=O)N2CCNC(=O)C2)C(F)(F)F)cc1` (centres undefined), for which the INHIBITION is listed as 18.3%.
The result for `NC(=O)c1cc2c(nc1CCOCc1ccccc1)CCC2` reads 20.3%; that for `Oc1nc(C2CC2)nc2c1nnn2C1CCN(Cc2ccoc2)CC1`, 12.25%.
The value for `Cc1nc(COC(=O)c2cccnc2C)no1` was 32%; that for `NC(=O)c1ccc(OCC(=O)N2CCCC2c2ccc[nH]2)cc1` (centres undefined) was 28.2%; that for `CCCn1ncc2c(C(=O)Nc3n[nH]c(SC)n3)cc(C3CC3)nc21` was 53%.
The value for `c1cncc(OCc2n[nH]c3c2CN(Cc2cccs2)C3)c1` was 51.2%; that for `CS(=O)(=O)c1nnc(NC(=O)CCc2cc(F)ccc2F)[nH]1` was 43.7%; that for `Cc1cc(C)n(CC2CCCN2C(=O)c2cnccn2)n1` (centres undefined) was -3.7%.
For the molecule `COC(C)(C)CNC(=O)N1CCCC1c1c(C)n[nH]c1C` (centres undefined), the INHIBITION is given as 82.2%.
The value for `CCN1CCN(C(=O)NCc2ccccc2Cn2cncn2)CC1` was 32.7%; that for `CC(C)c1nn(C)c(N(C)C)c1CNC(C)c1ccccc1F` (centres undefined) was 15.5%.
The result for `CCn1ncnc1CN(CCOC)Cc1ccc(C)cc1` reads 49.9%; that for `Cc1ccsc1CNC(=O)NC1CCCc2c1cnn2CCO` (centres undefined), 13.4%; that for `NC(=O)N1CCC2(CC1)CC(=O)N(CC1CCCO1)c1ccccc12` (centres undefined), 54.3%.
The result for `CCc1nsc(N2CCCN(CC(=O)N(C)C3CC3)CC2)n1` reads 39.3%; that for `CCN(CC)c1ccc2ccc(C(=O)NC3CC3)cn12`, 24.6%.
For `Clc1cccc(N2CCC(NCc3ncc[nH]3)C2)c1` (centres undefined), the INHIBITION was found to be 34.1%.
The result for `c1ccc(-c2cc(CN3CCCC(Cn4cncn4)C3)on2)cc1` (centres undefined) reads 11.6%; that for `CCc1csc(CNC2CCN(c3ccc(C)cc3)CC2)n1`, 1.94%; that for `Cc1nc2cc(-c3nccn3C)nn2c(N2CCCC(O)C2)c1C` (centres undefined), 6.335%.
The value for `CC1CCc2n[nH]c(C(=O)NCCCc3ccccn3)c2C1` (centres undefined) was -41.8%; that for `CCc1nc(C(=O)N2CCCC2)nn1-c1c(Cl)cccc1Cl` was 48.4%.
The result for `COCCN1CCC2(CC1)CC(NCc1ccc(C)s1)c1ccccc12` (centres undefined) reads 45.7%; that for `CNC(=O)[C@@H]1C[C@@H](NC(=O)Cc2nonc2C)CN1Cc1sccc1C`, 51.5%.
`CCOC(=O)c1nc(CC(=O)Nc2ccccc2)no1`: the INHIBITION worked out at 45.5%.
In the case of `NC(=O)NC(=O)CCSCc1coc(-c2ccc(F)cc2)n1`, the INHIBITION is 67.8%.
The result for `CCc1cnc(C)nc1N(C)CCCc1cnn(C)c1` reads 8.31%; that for `COc1ccc(OC)c(CNCc2c(C(C)C)nn(C)c2N(C)C)c1`, 30.08%; that for `CSc1ccc(C2CC(=O)Nc3c2c(=O)[nH]n3C(C)C)cc1` (centres undefined), 19.8%.
The value for `Cn1cc(S(=O)(=O)NCc2ccsc2)cn1` was -17.8%; that for `O=C(O)C1(Oc2ccc3c(c2)OCO3)CCN(C2CCOCC2)CC1` was 31.9%; that for `CCSc1ccc(C(C)NC(=O)CCS(C)(=O)=O)cc1` (centres undefined) was 2.91%.
The result for `COc1ncccc1CNC(=O)NCCNS(C)(=O)=O` reads -9.37%; that for `COc1ccc(-c2nc(CN3CC(n4cccn4)C3)no2)cc1`, 25.8%.
As to `CCc1n[nH]c(C2CN(C(=O)CCCn3cccn3)CCO2)n1` (centres undefined), the INHIBITION is recorded as 56.1%.
The value for `CCc1c(C(=O)Nc2ccc(F)c(C(=O)NC)c2)cnn1CC(C)C` was 30.9%; that for `COCC(=O)N1CC2=CC(C)(C)COc3ccc(OC)c(c32)C1` was 48%; that for `COc1ccc(CS(=O)(=O)CC(=O)NCc2ccccc2F)cc1F` was 40.3%.
The result for `O=C(c1cccc(-c2ncc[nH]2)c1)N1CCC(N2CCCC(O)C2)CC1` (centres undefined) reads 57.2%.
The result for `CS(=O)(=O)c1ccc(NC(=O)CSC(F)(F)F)cn1` reads 39.8%.
`C[C@@H](O)CNC(=O)CCc1nc2cccnc2[nH]1`: the INHIBITION was -2.13%.
For the molecule `CC(C)Oc1ccccc1NC(=O)N1CCC(n2cncn2)CC1`, the INHIBITION is given as 56.6%.
The result for `CCS(=O)(=O)CCNCc1cc(O)c2cc(C)cc(C)c2n1` reads 45.8%.
The value for `FC(F)COc1ccccc1NCc1nnsc1Cl` was 8.9%; that for `Cn1cccc1C(=O)N1CC[C@H]2[C@H]1CCN2CC1CC1` was 55.6%.
In the case of `COc1ccccc1C(=O)NC[C@H]1COCc2nc3c(C)cccc3n21`, the INHIBITION was determined as 50.2%.
The value for `O=C(c1cccs1)N1CCC2(CC1)CCN(S(=O)(=O)C1CC1)CC2` was 45.7%; that for `CCS(=O)(=O)CC(=O)NC(c1ccccc1)C1CCCCC1` (centres undefined) was -5.53%.
On to `COc1ccc(-n2nnnc2C(C)(C)Nc2ccc(C)cc2C)cc1`, for which the INHIBITION came to 77.7%.
The value for `Cc1noc([C@@]23CCO[C@@H]2CCN(C(=O)c2c(C)noc2C)C3)n1` was 28.2%.
For `CN1C(=O)CC(C(=O)O)C12CCN(Cc1ccc(Cl)cc1F)CC2` (centres undefined), the INHIBITION came out at 7.84%.
The result for `CC(C)C[C@H](N)C(=O)N1CC2(CCNCC2)c2cc(Cl)ccc21` reads -28.2%.
